# Assay results reported in PubChem BioAssay (NCI).
# Compounds without any hit were thinned out: in the full panel of roughly 79,000, 15% have a hit. Unmarked numbers belong to inactive results. Activity calls are given as the source filed them. No stated cut-off is given here; in the data, active means growth inhibition above about 70%; inactive means the rest.
# Columns and labels:
# [1] = NCI Yeast Anticancer Drug Screen. Data for the rad52 strain (AID 147);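 further: 0% = growth of vehicle-treated control cultures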; conditions: S. cerevisiae rad52 mutant growth inhibition, stronger effect = higher value
# Outline: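 Genetically altered yeast (DNA damage repair defect) treated with compound; inhibition calculated relative to vehicle.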
# [2] = NCI Yeast Anticancer Drug Screen. Data for the wt1 strain (AID 149);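 further: 0% = growth of vehicle-treated wt1 cultures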; conditions: S. cerevisiae wt1 strain (SPY 50644) growth inhibition, stronger effect = higher value
# Outline: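 Each compound is tested on wt1 yeast and the loss of growth versus vehicle gives the inhibition value.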
# [3] = NCI Yeast Anticancer Drug Screen. Data for the mgt1 strain (AID 153); conditions: S. cerevisiae mgt1 mutant growth inhibition, stronger effect = higher value
# Outline: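 Read-out: yeast growth inhibition vs vehicle control. Strain mgt1, drawn from a panel altered in DNA damage repair or cell cycle control.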
# [4] = NCI Yeast Anticancer Drug Screen. Data for the rad50 strain (AID 155);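 further: 0% = growth of vehicle-only cultures of the same strain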; conditions: S. cerevisiae rad50 strain growth inhibition, stronger effect = higher value
# Outline: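 Vehicle-treated cultures provide the reference for the growth inhibition reported for compound-exposed, repair-deficient yeast.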
# [5] = NCI Yeast Anticancer Drug Screen. Data for the mec2-1 strain (AID 157); conditions: S. cerevisiae mec2-1 strain, stronger effect = higher value
# Outline: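 Cells of the genetically defined mec2-1 yeast strain are incubated with test compound. Inhibition of growth is calculated against vehicle-treated controls.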
# [6] = NCI Yeast Anticancer Drug Screen. Data for the rad14 strain (AID 159);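 further: 0% = growth of vehicle-treated control cultures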; conditions: S. cerevisiae rad14 strain growth inhibition, stronger effect = higher value
# Outline: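 Inhibition of growth is reported for a repair-deficient yeast mutant following compound treatment, calculated relative to cultures that received vehicle.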
# [7] = NCI Yeast Anticancer Drug Screen. Data for the sgs1 mgt1 strain (AID 161);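 further: 0% = growth of cultures given vehicle only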; conditions: S. cerevisiae sgs1 mgt1 strain, stronger effect = higher value
# Outline: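 Mutant yeast exposed to compound; growth scored against vehicle-only wells.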
# [8] = NCI Yeast Anticancer Drug Screen. Data for the CLN2oe strain (AID 163);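 further: 0% = growth of vehicle-only control cultures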; conditions: S. cerevisiae CLN2oe strain, stronger effect = higher value
# Outline: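 Strain altered in cell-cycle control, incubated with compound; growth compared to solvent-treated controls.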
# [9] = NCI Yeast Anticancer Drug Screen. Data for the cln2 rad14 strain (AID 165);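 further: 0% = growth equal to vehicle treated cultures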; conditions: S. cerevisiae cln2 rad14 strain, stronger effect = higher value
# Outline: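 The screen exposed genetically defined yeast (cln2 rad14) to test compounds and scored growth inhibition relative to vehicle-treated controls.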
# [10] = NCI Yeast Anticancer Drug Screen. Data for the bub3 strain (AID 167); conditions: S. cerevisiae bub3 mutant strain, stronger effect = higher value
# Outline: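 Mutant yeast screening strain plus compound; vehicle-treated cultures serve as the 0% inhibition reference.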
# [11] = NCI Yeast Anticancer Drug Screen. Data for the wt2 strain (AID 169); conditions: S. cerevisiae wt2 strain growth inhibition, stronger effect = higher value
# Outline: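 Steps: yeast strain treated with compound; growth recorded; inhibition calculated relative to cultures given vehicle alone.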
# [12] = NCI Yeast Anticancer Drug Screen. Data for the mlh1 strain (AID 171);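 further: 0% = growth of vehicle-treated control cultures of the same strain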; conditions: S. cerevisiae mlh1 strain growth inhibition, stronger effect = higher value
# Outline: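 Yeast screen: mutant strain plus compound, growth scored against vehicle control wells.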
# [13] = NCI Yeast Anticancer Drug Screen. Data for the sgs1 strain (AID 173);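 further: 0% = growth of vehicle-only control cultures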; conditions: S. cerevisiae sgs1 mutant, stronger effect = higher value
# Outline: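 Inhibition of yeast growth served as the measure. The mutant strain was treated with each compound, and growth was normalised to cultures receiving vehicle alone.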
# [14] = NCI Yeast Anticancer Drug Screen. Data for the mlh1 rad18 strain (AID 175); conditions: S. cerevisiae mlh1 rad18 strain growth inhibition, stronger effect = higher value
# Outline: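 Compound-treated yeast growth, normalised to vehicle controls. Strain bears defined DNA repair mutations.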
# [15] = NCI Yeast Anticancer Drug Screen. Data for the rad18 strain (AID 177); conditions: S. cerevisiae rad18 mutant growth inhibition, stronger effect = higher value
# Outline: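 Inhibition values reflect reduced yeast growth compared with vehicle-treated controls, using a strain engineered with a DNA damage repair defect.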
# [16] = NCI Yeast Anticancer Drug Screen. Data for the rad50EPP+ strain (AID 151);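 further: 0% = growth of vehicle-treated control cultures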; conditions: S. cerevisiae rad50 mutant strain, stronger effect = higher value
# Outline: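 Strain rad50EPP+; compound exposure; % growth inhibition vs vehicle.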
# [17] = at 5.0 µM (retest, dose inferred, filed as 0.5)
# [18] = at 50.0 µM (retest, dose inferred, filed as 5.0)
smiles,measurement,setting,value
C(=Nc1ccc(-c2cc(-c3ccccc3)nc3ccc4ccccc4c23)cc1)c1ccccc1,growth inhibition,[1]; at 1.2 µM,34%
same,growth inhibition,[1]; at 3.7 µM,40%
same,growth inhibition,[1]; at 11.0 µM,37%
same,growth inhibition,[1]; at 33.0 µM,53%
same,growth inhibition,[1]; at 100.0 µM,76% (active)
same,growth inhibition,[2]; at 1.2 µM,26%
same,growth inhibition,[2]; at 3.7 µM,24%
same,growth inhibition,[2]; at 11.0 µM,9%
same,growth inhibition,[2]; at 33.0 µM,31%
same,growth inhibition,[2]; at 100.0 µM,57%
same,growth inhibition,[3]; at 1.2 µM,21%
same,growth inhibition,[3]; at 3.7 µM,11%
same,growth inhibition,[3]; at 11.0 µM,12%
same,growth inhibition,[3]; at 33.0 µM,10%
same,growth inhibition,[3]; at 100.0 µM,47%
same,growth inhibition,[4]; at 1.2 µM,23%
same,growth inhibition,[4]; at 3.7 µM,24%
same,growth inhibition,[4]; [17],20%
same,growth inhibition,[4]; at 11.0 µM,42%
same,growth inhibition,[4]; at 33.0 µM,52%
same,growth inhibition,[4]; [18],54%
same,growth inhibition,[4]; at 50.0 µM,50.2%
same,growth inhibition,[4]; at 100.0 µM,68%
same,growth inhibition,[5]; at 1.2 µM,11%
same,growth inhibition,[5]; at 3.7 µM,5%
same,growth inhibition,[5]; [17],17%
same,growth inhibition,[5]; at 11.0 µM,16%
same,growth inhibition,[5]; at 33.0 µM,14%
same,growth inhibition,[5]; [18],72% (active)
same,growth inhibition,[5]; at 50.0 µM,33%
same,growth inhibition,[5]; at 100.0 µM,31%
same,growth inhibition,[6]; at 1.2 µM,24%
same,growth inhibition,[6]; at 3.7 µM,20%
same,growth inhibition,[6]; at 11.0 µM,21%
same,growth inhibition,[6]; at 33.0 µM,38%
same,growth inhibition,[6]; at 100.0 µM,34%
same,growth inhibition,[7]; [17],11%
same,growth inhibition,[7]; [18],92% (active)
same,growth inhibition,[7]; at 50.0 µM,55.2%
same,growth inhibition,[8]; at 1.2 µM,29%
same,growth inhibition,[8]; at 3.7 µM,24%
same,growth inhibition,[8]; at 11.0 µM,34%
same,growth inhibition,[8]; at 33.0 µM,38%
same,growth inhibition,[8]; at 100.0 µM,37%
same,growth inhibition,[9]; [17],25%
same,growth inhibition,[9]; [18],75% (active)
same,growth inhibition,[9]; at 50.0 µM,14.7%
same,growth inhibition,[10]; at 1.2 µM,-9%
same,growth inhibition,[10]; at 3.7 µM,-13%
same,growth inhibition,[10]; [17],12%
same,growth inhibition,[10]; at 11.0 µM,-5%
same,growth inhibition,[10]; at 33.0 µM,14%
same,growth inhibition,[10]; [18],89% (active)
same,growth inhibition,[10]; at 50.0 µM,50.8%
same,growth inhibition,[10]; at 100.0 µM,31%
same,growth inhibition,[11]; at 1.2 µM,-22%
same,growth inhibition,[11]; at 3.7 µM,-21%
same,growth inhibition,[11]; at 11.0 µM,-17%
same,growth inhibition,[11]; at 33.0 µM,62%
same,growth inhibition,[11]; at 100.0 µM,81% (active)
same,growth inhibition,[12]; at 1.2 µM,8%
same,growth inhibition,[12]; at 3.7 µM,17%
same,growth inhibition,[12]; at 11.0 µM,9%
same,growth inhibition,[12]; at 33.0 µM,-8%
same,growth inhibition,[12]; at 100.0 µM,9%
same,growth inhibition,[13]; at 1.2 µM,28%
same,growth inhibition,[13]; at 3.7 µM,18%
same,growth inhibition,[13]; at 11.0 µM,25%
same,growth inhibition,[13]; at 33.0 µM,36%
same,growth inhibition,[13]; at 100.0 µM,64%
same,growth inhibition,[14]; [17],20%
same,growth inhibition,[14]; [18],85% (active)
same,growth inhibition,[14]; at 50.0 µM,57.6%
same,growth inhibition,[15]; at 1.2 µM,30%
same,growth inhibition,[15]; at 3.7 µM,32%
same,growth inhibition,[15]; at 11.0 µM,44%
same,growth inhibition,[15]; at 33.0 µM,68%
same,growth inhibition,[15]; at 100.0 µM,73% (active)
Cc1c(C)c(C)c(CSC(=N)N)c(C)c1C,growth inhibition,[1]; at 1.2 µM,-23%
same,growth inhibition,[1]; at 3.7 µM,-17%
same,growth inhibition,[1]; at 11.0 µM,-12%
same,growth inhibition,[1]; at 33.0 µM,36%
same,growth inhibition,[1]; at 100.0 µM,98% (active)
same,growth inhibition,[16]; at 1.2 µM,-55%
same,growth inhibition,[16]; at 3.7 µM,-53%
same,growth inhibition,[16]; at 11.0 µM,-79%
same,growth inhibition,[16]; at 33.0 µM,-59%
same,growth inhibition,[16]; at 100.0 µM,96% (active)
same,growth inhibition,[3]; at 1.2 µM,-52%
same,growth inhibition,[3]; at 3.7 µM,-50%
same,growth inhibition,[3]; at 11.0 µM,-50%
same,growth inhibition,[3]; at 33.0 µM,6%
same,growth inhibition,[3]; at 100.0 µM,98% (active)
same,growth inhibition,[4]; at 1.2 µM,-13%
same,growth inhibition,[4]; at 3.7 µM,-10%
same,growth inhibition,[4]; [17],46%
same,growth inhibition,[4]; at 11.0 µM,-9%
same,growth inhibition,[4]; at 33.0 µM,51%
same,growth inhibition,[4]; [18],81% (active)
same,growth inhibition,[4]; at 50.0 µM,91.8% (active)
same,growth inhibition,[4]; at 100.0 µM,99% (active)
same,growth inhibition,[5]; at 1.2 µM,-74%
same,growth inhibition,[5]; at 3.7 µM,-78%
same,growth inhibition,[5]; [17],54%
same,growth inhibition,[5]; at 11.0 µM,-69%
same,growth inhibition,[5]; at 33.0 µM,31%
same,growth inhibition,[5]; [18],86% (active)
same,growth inhibition,[5]; at 50.0 µM,93.5% (active)
same,growth inhibition,[5]; at 100.0 µM,98% (active)
same,growth inhibition,[6]; at 1.2 µM,-31%
same,growth inhibition,[6]; at 3.7 µM,-27%
same,growth inhibition,[6]; at 11.0 µM,-12%
same,growth inhibition,[6]; at 33.0 µM,85% (active)
same,growth inhibition,[6]; at 100.0 µM,98% (active)
same,growth inhibition,[7]; [17],-4%
same,growth inhibition,[7]; [18],100% (active)
same,growth inhibition,[7]; at 50.0 µM,93.3% (active)
same,growth inhibition,[8]; at 1.2 µM,-22%
same,growth inhibition,[8]; at 3.7 µM,-18%
same,growth inhibition,[8]; at 11.0 µM,-14%
same,growth inhibition,[8]; at 33.0 µM,59%
same,growth inhibition,[8]; at 100.0 µM,99% (active)
same,growth inhibition,[9]; [17],8%
same,growth inhibition,[9]; [18],100% (active)
same,growth inhibition,[9]; at 50.0 µM,86.1% (active)
same,growth inhibition,[10]; at 1.2 µM,-23%
same,growth inhibition,[10]; at 3.7 µM,-9%
same,growth inhibition,[10]; [17],35%
same,growth inhibition,[10]; at 11.0 µM,-10%
same,growth inhibition,[10]; at 33.0 µM,55%
same,growth inhibition,[10]; [18],99% (active)
same,growth inhibition,[10]; at 50.0 µM,83.2% (active)
same,growth inhibition,[10]; at 100.0 µM,98% (active)
same,growth inhibition,[11]; at 1.2 µM,-41%
same,growth inhibition,[11]; at 3.7 µM,-38%
same,growth inhibition,[11]; at 11.0 µM,-32%
same,growth inhibition,[11]; at 33.0 µM,57%
same,growth inhibition,[11]; at 100.0 µM,99% (active)
same,growth inhibition,[12]; at 1.2 µM,-35%
same,growth inhibition,[12]; at 3.7 µM,-43%
same,growth inhibition,[12]; at 11.0 µM,-17%
same,growth inhibition,[12]; at 33.0 µM,77% (active)
same,growth inhibition,[12]; at 100.0 µM,98% (active)
same,growth inhibition,[13]; at 1.2 µM,-51%
same,growth inhibition,[13]; at 3.7 µM,-34%
same,growth inhibition,[13]; at 11.0 µM,-34%
same,growth inhibition,[13]; at 33.0 µM,84% (active)
same,growth inhibition,[13]; at 100.0 µM,98% (active)
same,growth inhibition,[14]; [17],44%
same,growth inhibition,[14]; [18],78% (active)
same,growth inhibition,[14]; at 50.0 µM,92.3% (active)
same,growth inhibition,[15]; at 1.2 µM,-56%
same,growth inhibition,[15]; at 3.7 µM,-55%
same,growth inhibition,[15]; at 11.0 µM,-58%
same,growth inhibition,[15]; at 33.0 µM,58%
same,growth inhibition,[15]; at 100.0 µM,98% (active)
